Data taken from the supplement of paper PMC9694430.

Legend:
Experiment in all cases: thermal shift delta Tm vs DMSO control; higher = stronger stabilization (binding)
Conditions in all cases: 12.5 µM; protein concentration 2 µM
LOC_OS02G45750-cb003 = tested on: LOC_OS02G45750-cb003
Outline: (§1)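 Rice kinase domain constructs, made in E. coli and purified, were placed in 96-well plates at 2 μM in 19.5 μl of 100 mM potassium phosphate pH 7.5, 150 mM NaCl, 10% glycerol and 5 × SYPRO Orange, with compound in DMSO. A temperature ramp from 25°C to 95°C at 0.05°C/s was used for differential scanning fluorimetry. The melting temperature shift is a triplicate mean compared with DMSO-only protein, derived from Boltzmann fits.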

LOC_OS02G54510-cb004 = tested on: LOC_OS02G54510-cb004
Outline: as §1

LOC_OS03G04050-cb001 = tested on: LOC_OS03G04050-cb001
Outline: as §1

LOC_OS03G12390-cb001 = tested on: LOC_OS03G12390-cb001
Outline: as §1

LOC_OS03G27990-cb004 = tested on: LOC_OS03G27990-cb004
Outline: as §1

LOC_OS03G50450-cb001 = tested on: LOC_OS03G50450-cb001
Outline: as §1

LOC_OS03G50810-cb003 = tested on: LOC_OS03G50810-cb003
Outline: as §1

LOC_OS04G35114-cb001 = tested on: LOC_OS04G35114-cb001
Outline: as §1

LOC_OS04G38480-cb003 = tested on: T1, LOC_OS04G38480-cb003
T1 sequence (whole entry): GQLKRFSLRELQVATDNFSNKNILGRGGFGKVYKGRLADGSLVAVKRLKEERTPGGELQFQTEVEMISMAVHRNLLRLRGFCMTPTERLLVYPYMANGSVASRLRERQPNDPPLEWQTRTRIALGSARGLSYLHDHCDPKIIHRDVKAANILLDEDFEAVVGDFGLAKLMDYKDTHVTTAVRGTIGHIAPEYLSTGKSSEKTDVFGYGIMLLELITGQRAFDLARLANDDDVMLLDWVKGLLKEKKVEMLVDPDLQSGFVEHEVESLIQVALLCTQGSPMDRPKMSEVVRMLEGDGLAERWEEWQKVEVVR
Outline: as §1

LOC_OS04G41100-cb001 = tested on: T2, LOC_OS04G41100-cb001
T2 sequence (whole entry): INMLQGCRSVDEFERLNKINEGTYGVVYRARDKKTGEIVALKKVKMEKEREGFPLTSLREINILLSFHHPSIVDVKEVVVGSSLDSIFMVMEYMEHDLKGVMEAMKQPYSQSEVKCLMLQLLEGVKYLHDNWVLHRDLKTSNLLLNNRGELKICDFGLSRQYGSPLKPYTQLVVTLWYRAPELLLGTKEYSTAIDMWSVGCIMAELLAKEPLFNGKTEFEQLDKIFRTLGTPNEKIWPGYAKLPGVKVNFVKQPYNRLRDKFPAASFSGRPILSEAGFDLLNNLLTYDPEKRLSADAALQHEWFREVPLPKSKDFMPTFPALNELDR
Outline: as §1
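Note: purified Escherichia coli-expressed rice kinase domain construct.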

Row | SMILES | thermal shift delta Tm (LOC_OS02G45750-cb003) | thermal shift delta Tm (LOC_OS02G54510-cb004) | thermal shift delta Tm (LOC_OS03G04050-cb001) | thermal shift delta Tm (LOC_OS03G12390-cb001) | thermal shift delta Tm (LOC_OS03G27990-cb004) | thermal shift delta Tm (LOC_OS03G50450-cb001) | thermal shift delta Tm (LOC_OS03G50810-cb003) | thermal shift delta Tm (LOC_OS04G35114-cb001) | thermal shift delta Tm (LOC_OS04G38480-cb003) | thermal shift delta Tm (LOC_OS04G41100-cb001)
1 | C=CC(=O)Nc1ccc2ncnc(Nc3cccc(Br)c3)c2c1 | 0.51 °C | 0.24 °C | 0.68 °C | -0.11 °C | 0.2 °C | 0.37 °C | 0.27 °C | 0.79 °C | 0.18 °C | 0.35 °C
2 | C[C@H](Nc1ncnc2[nH]cnc12)c1cc2ccc(F)cc2nc1-c1ccccn1 | 0.75 °C | 0.11 °C | 0.38 °C | 0.1 °C | 0.16 °C | 0.69 °C | 0.49 °C | 0.44 °C | 1.43 °C | 0.13 °C
3 | C=CC(=O)N1CCN(CCCn2c(=O)c(-c3c(Cl)c(OC)cc(OC)c3Cl)cc3cnc(NC)nc32)CC1 | 1.93 °C | 0.21 °C | 0.58 °C | -0.09 °C | 0.48 °C | 0.92 °C | 0.26 °C | -0.04 °C | 0.5 °C | 0.38 °C
4 | Cn1cc(-c2ccc3nnc(C(F)(F)c4ccc5ncccc5c4)n3n2)cn1 | 0.26 °C | -0.14 °C | 0.41 °C | 0.23 °C | -0.02 °C | 0.07 °C | 0.22 °C | 0.35 °C | 0.98 °C | 0.6 °C
5 | Cc1ccc(C(=O)Nc2ccc(CN3CCN(C)CC3)c(C(F)(F)F)c2)cc1C#Cc1cnc2[nH]ncc2c1 [GZD824 Dimesylate] | 10.6 °C | – | 0.96 °C | 3.54 °C | 1.61 °C | 1.08 °C | 6.3 °C | 1.99 °C | 1.28 °C | 2.67 °C
6 | CCn1nc(C2CCN(C(=O)CCO)CC2)nc1-c1cnc(N)c(-c2nnc(C(C)(C)C)o2)n1 | 3.05 °C | 0.25 °C | 0.43 °C | 4.97 °C | 0.52 °C | 0.05 °C | 0.89 °C | 4.72 °C | 2.09 °C | 0.3 °C
7 | CC(C)n1nc(-c2ccc3oc(N)nc3c2)c2c(N)ncnc21 | 6.62 °C | 0.93 °C | 0.38 °C | 0.67 °C | 1.24 °C | 0.47 °C | 0.61 °C | 5.42 °C | 0.87 °C | 0.38 °C
8 | Oc1cc(CNC(=S)/C=C/c2cc(O)c(O)c(Br)c2)cc(O)c1O | 0.11 °C | -0.88 °C | 0.71 °C | 0.57 °C | 0.49 °C | 0.42 °C | 0.39 °C | -1.08 °C | 0 °C | -0.03 °C
9 | O=c1ncn2nc(Sc3ccc(F)cc3F)ccc2c1-c1c(Cl)cccc1Cl | 0.54 °C | -0.07 °C | 0.23 °C | 0.07 °C | -0.01 °C | 0.15 °C | 0.34 °C | 0.66 °C | 1.17 °C | 0.55 °C
10 | C=CC(=O)N[C@H]1CCOC[C@H]1Nc1ncc2cc(-c3c(Cl)c(OC)cc(OC)c3Cl)ccc2n1 | 1.19 °C | -0.3 °C | 0.08 °C | -0.37 °C | -0.08 °C | 0.02 °C | -0.2 °C | 0.09 °C | 0.04 °C | 0.17 °C
11 | CS(=O)(=O)c1ccc(-c2cnc(N)c(C(=O)Nc3ccccc3)n2)cc1 | 4.49 °C | 0.26 °C | 0.2 °C | 0.62 °C | 0.7 °C | 0.18 °C | 0.94 °C | 3.32 °C | 1.11 °C | 0.38 °C
12 | CCOc1cn(-c2ccc(F)cc2C)nc1C(=O)Nc1ccc(Oc2ccnc3cc(OC)c(OC)cc23)c(F)c1 | 1.39 °C | 0.07 °C | 0.15 °C | 0.26 °C | 0.2 °C | 0.09 °C | 1.07 °C | 1.9 °C | 2.19 °C | 0.88 °C
13 | O=C(Nc1cccc(Nc2ncc(Br)c(NCCc3cnc[nH]3)n2)c1)N1CCCC1 | 9.57 °C | 1.18 °C | 0.77 °C | 2.81 °C | 1.73 °C | 6.39 °C | 5.57 °C | 5.16 °C | 2.86 °C | 2.52 °C
14 | CN1CCN(Cc2ccc(NC(=O)Nc3ccc(Oc4ccnc(N)n4)cc3)cc2C(F)(F)F)CC1 | 5.22 °C | 7.6 °C | 0.12 °C | 1.46 °C | 0.06 °C | -0.31 °C | 3.62 °C | 0.16 °C | 2.07 °C | 6.72 °C
15 | CC(C)(C)c1cc(/C=C(\C#N)C(N)=S)cc(C(C)(C)C)c1O [Tyrphostin AG 879] | – | 6.54 °C | 0.85 °C | 2.51 °C | 1 °C | 0.98 °C | 2.05 °C | 1.68 °C | 2.13 °C | 1.27 °C
16 | S=C(NCc1ccc2c(c1)OCO2)N1CCN(c2ncnc3c2oc2ccccc23)CC1 [Amuvatinib (MP-470)] | 0.86 °C | -2.11 °C | 0.55 °C | 0.66 °C | 0.56 °C | 0.69 °C | 0.68 °C | -0.04 °C | 0.39 °C | 0.47 °C
17 | Cc1cc2c(F)c(Oc3ncnn4cc(OC[C@@H](C)OC(=O)[C@H](C)N)c(C)c34)ccc2[nH]1 | 1.3 °C | -0.11 °C | 0.25 °C | -0.23 °C | 1.72 °C | -0.29 °C | 0.18 °C | 5.17 °C | 0.59 °C | 0.68 °C
18 | C=CC(=O)Nc1ccc2ncnc(Nc3ccc(OCc4cccc(F)c4)c(Cl)c3)c2c1 | 2.15 °C | 0.29 °C | 1.39 °C | 2.82 °C | 1.09 °C | 1.56 °C | 1.76 °C | 1.62 °C | 4.58 °C | 1.61 °C
19 | CCOc1cc(C(=O)N2CCC(N3CCN(C)CC3)CC2)ccc1Nc1ncc2c(n1)N(C1CCCC1)c1ccccc1C(=O)N2C | 0.51 °C | -0.24 °C | 0 °C | -0.16 °C | 0.03 °C | 0.49 °C | 0.18 °C | 0.47 °C | 1.8 °C | 0.13 °C
20 | O=C1NC(=O)/C(=C/c2cccc(C(F)(F)F)c2)S1 | 0.26 °C | 0.26 °C | 0.76 °C | 0.17 °C | 0.26 °C | 0.29 °C | 0.08 °C | 0.62 °C | -0.19 °C | 0.43 °C
